Records with an inconclusive call do not appear. Entries that show only a call come without a potency. Unmarked numbers belong to inactive results. Calls of active or inactive are those of the source. Unless noted, calls come from the whole dose curve; as a rule, active = well fitted curve in the direction sought with a large enough effect; inconclusive = small, poorly fitted or top-dose-only effect, or another doubt; inactive = no such curve, though single readings can be large; an effect the other way counts as inactive or inconclusive.
Columns and labels:
[1] = biological target: Aldehyde dehydrogenase, mitochondrial (Homo sapiens) (UniProt P05091); experiment: qHTS for Inhibitors of the Aldehyde Dehydrogenase Family (ALDH2) Confirmatory screens (AID 2061303; active = well fitted inhibition curve with a large enough effect; title and protocol of this record describe different tests; note: nearly all actives have a fitted effect of over 45% in size; note: potency is the fitted concentration of half-maximal effect)
[2] = qHTS for Inhibitors of the Aldehyde Dehydrogenase Family (ALDH1A2, ALDH1A3, ALDH2, ALDH3A1) (AID 2061307); note: nearly all actives have a fitted effect of over 50% in size; for potency: test system not described further here; potency is the fitted concentration of half-maximal effect
[3] = biological target: Aldehyde dehydrogenase, mitochondrial (Homo sapiens) (UniProt P05091); experiment: qHTS for Inhibitors of the Aldehyde Dehydrogenase Family (ALDH2) Primary screen (AID 2061308); note: nearly all actives have a fitted effect of over 55% in size; note: potency is the fitted concentration of half-maximal effect
[4] = biological target: Retinaldehyde dehydrogenase 3 (Homo sapiens) (UniProt P47895); experiment: qHTS for Inhibitors of the Aldehyde Dehydrogenase Family (ALDH1A3) Primary screen (AID 2061315)
[5] = biological target: Aldehyde dehydrogenase 1A1 (Homo sapiens) (UniProt P00352); experiment: qHTS for Inhibitors of the Aldehyde Dehydrogenase Family (ALDH1A1) Confirmatory screens (AID 2061316); note: nearly all actives have a fitted effect of over 65% in size; note: potency is the fitted concentration of half-maximal effect
[6] = BET inhibitor-based combinations targeting novel dependencies in MECOM-rearranged (r) AML: SET-2 cell line (AID 2202231); details: SET-2 AML cells viability, CellTiter-Glo luminescence, 48 h; viability: hits give low values, concentration not given here; note: potency is the fitted concentration of half-maximal effect; nearly all actives have a fitted effect of over 35% in size
Outline: (§1)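 Luminescent ATP readout (CellTiter-Glo) after 48 hr drug exposure gives viability. Curves span 11 concentrations and are normalized to DMSO and empty wells. Activity is reported as area under the curve and its Z-transform within each cell line.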

[7] = BET inhibitor-based combinations targeting novel dependencies in MECOM-rearranged (r) AML: AML-194 cell line (AID 2202237; note: nearly all actives have a fitted effect of over 40% in size)
Outline: as §1

| SMILES | Potency [1] | Potency [2] | Potency [3] | Potency [4] | Potency [5] | Potency [6] | Potency [7] |
| --- | --- | --- | --- | --- | --- | --- | --- |
| O=C(Nc1ccc2ccccc2c1)Nc1nnc(Br)s1 | 7.94 µM (active) | 15.8 µM (active) | inactive | inactive |  |  |  |
| COc1cccc(CNc2ccc(S(=O)(=O)Nc3ccc(C4CCNCC4)cc3)cc2)c1O | inactive | inactive | inactive | inactive |  |  |  |
| COc1cccc(Nc2nc(C#N)nc(NC3CCCC3)n2)c1 | inactive | 10.1 µM (active) | inactive | inactive | inactive |  |  |
| Cc1cnc(-c2ccccc2C(F)F)nc1NCc1ccc(-n2ccnn2)cc1 | 25.1 µM (active) | 4.47 µM (active) | inactive | inactive |  |  |  |
| N#Cc1nc(Nc2ccccc2)nc(NC2CCCC2)n1 | 1.78 µM (active) | 0.631 µM (active) | inactive | inactive |  |  |  |
| Cc1nc(C2=NC(c3ccccc3Cl)C3=C(CCCC3=O)N2)cs1 (centres undefined) | inactive | inactive | inactive | inactive |  |  |  |
| N#Cc1nc(Nc2cccc(F)c2)nc(NC2CCCC2)n1 | 1.78 µM (active) | 3.55 µM (active) | inactive | inactive |  |  |  |
| Cc1ccc(NC(=O)CN2C(=O)N/C(=C\c3cccn3-c3ccc(P(=O)(O)O)cc3)C2=O)cc1 | inactive | inactive | inactive | inactive | inactive |  |  |
| N[C@@H](CC(=O)O)C(=O)Nc1ccc(Cl)cc1C(=O)c1ccc[nH]1 | inactive | inactive | inactive | inactive | inactive |  |  |
| N#Cc1c(-c2ccc(O)cc2)no[n+]1[O-] | inactive | 12.7 µM (active) | inactive | inactive |  |  |  |
| CNC(=O)c1cc(Oc2ccc3nc(N[C@@H]4CCCC[C@H]4O)sc3c2)ccn1 | inactive | 10.1 µM (active) | inactive | inactive |  | 20.9 µM (active) | inactive |
| CC(=O)Nc1sc2c(c1-c1ccc(C(F)(F)F)cc1)CCNC2 | inactive | inactive | inactive | inactive | inactive |  |  |
| CN(C)c1ccc(/C=C/C(=O)Nc2cccc([S+](=O)([O-])Nc3ccccc3F)c2)cc1 | inactive | inactive | inactive | inactive |  |  |  |
| COc1ccc(-c2cncc(NC(=O)c3cccs3)c2)cc1OC | inactive | inactive | inactive |  | inactive |  |  |
| Cc1ccc(CNc2ccc(N3CCN(C)CC3)cc2)cc1 | inactive | inactive | inactive | inactive | inactive |  |  |
| CC(=O)N1CCN(c2ccc(NCc3ccc(-c4cccc(Cl)c4)o3)cc2)CC1 | 1.13 µM (active) | 1.59 µM (active) | 2.24 µM (active) |  | 6.34 µM (active) |  |  |
| Cc1cc2c(s1)c1cnn(Cc3ccc(-n4cncn4)cc3)c(=O)c1n2C | 25.1 µM (active) | 14.1 µM (active) | inactive | inactive | 11.3 µM (active) |  |  |
| S=C(Nc1cc(Cl)ccn1)N1CCN(c2ccc(Cl)c(Cl)c2)CC1 | 5.62 µM (active) | 6.31 µM (active) | 3.98 µM (active) | inactive | 4 µM (active) |  |  |
| N[C@@H](CO)C(=O)Nc1ccc(Cl)cc1C(=O)c1ccc[nH]1 | inactive | inactive | inactive | inactive |  |  |  |
| O=S(=O)(NCCCCCCNS(=O)(=O)c1c(F)cccc1F)c1ccc2c(c1)OCCO2 | inactive | 5.01 µM (active) | inactive | inactive | 8.96 µM (active) |  |  |
| CC(C)(C)OC(=O)N1CCN(c2ccc(NCc3ccc4c(-c5ccc(F)cc5)cc(=O)oc4c3)cc2)CC1 | inactive | 5.04 µM (active) | inactive | inactive |  |  |  |
| CC(C)N1CCc2c(sc(NC(=O)C(F)(F)F)c2-c2nc3ccccc3s2)C1 | 11.3 µM (active) | 8.96 µM (active) | 31.6 µM (active) |  | 5.65 µM (active) |  |  |
| c1ccc(CN(Cc2ccccc2)Cc2nnc(-c3cc4ccccc4[nH]3)s2)cc1 | 4 µM (active) | 11.2 µM (active) | inactive | inactive |  |  |  |
| Cc1cc(N[S+](=O)([O-])c2cc3c(cc2Cl)NC(=O)CO3)ccc1Cl | inactive | inactive | inactive | inactive | inactive |  |  |
| FC(F)(F)c1cnc(N2CCN(C(=S)Nc3cc(Cl)ccn3)CC2)c(Cl)c1 | 7.12 µM (active) | 5.65 µM (active) | 12.6 µM (active) | inactive | 2.52 µM (active) |  |  |
| Cc1cc(N[S+](=O)([O-])c2ccc(NC(=O)Cc3ccc4nccnc4c3)cc2)no1 | inactive | inactive | inactive | inactive |  |  |  |
| COc1ccc(C2Nc3ccccc3C(=O)N2Cc2ccccc2)cc1COc1ccc(Cl)cc1 (centres undefined) | inactive | 5.65 µM (active) | inactive | inactive |  |  |  |
| COc1ccc(C2Nc3ccccc3C(=O)N2Cc2ccccc2)cc1COc1cccc(Cl)c1 (centres undefined) | 5.01 µM (active) | 5.65 µM (active) | inactive | inactive | inactive |  |  |
| CC(C)c1ccccc1-c1nc(NCC2CCN(c3cccnc3)CC2)c2ccccc2n1 | inactive | inactive | inactive | inactive |  |  |  |
| COc1ccccc1-c1no[n+]([O-])c1C#N | inactive | 3.18 µM (active) | inactive | inactive | inactive |  |  |
